Measurements: the supplement of paper PMC7411054

Assays:
Experiment in all cases: phenotypically active (imaging signature differs from DMSO and reproducible) at any of 0.3-9 uM (binary (1 = active, 0 = inactive)); higher = active
Conditions in all cases: treatment time: 24 h
A549-ACTB-RAB5A = test system: A549-ACTB-RAB5A
Method in brief: (§1)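 Four wells per concentration (0.3, 1, 3 or 9 µM) were treated for 24 h in each of fifteen gene-edited reporter lines from A549, HepG2 and WPMY1 cells, then imaged live. After normalising live-cell features to solvent control wells, deviation was defined as ≥3 of 4 wells lying past the 95th percentile of control Euclidean distances. Reproducibility was defined as a median replicate Pearson correlation above the 95th percentile of non-replicates. Both had to hold for phenotypic activity.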

A549-CANX-COX4 = test system: A549-CANX-COX4
Method in brief: as §1

A549-GM130-SQSTM1 = test system: A549-GM130-SQSTM1
Method in brief: as §1

A549-TP53BP1-CLTA = test system: A549-TP53BP1-CLTA
Method in brief: as §1

A549-TUBA1B-RELA = test system: A549-TUBA1B-RELA
Method in brief: as §1

HepG2-ACTB-RAB5A = test system: HepG2-ACTB-RAB5A
Method in brief: as §1

HepG2-CANX-COX4 = test system: HepG2-CANX-COX4
Method in brief: as §1

HepG2-GM130-SQSTM1 = test system: HepG2-GM130-SQSTM1
Method in brief: as §1

HepG2-TP53BP1-CLTA = test system: HepG2-TP53BP1-CLTA
Method in brief: as §1

HepG2-TUBA1B-RELA = test system: HepG2-TUBA1B-RELA
Method in brief: as §1

WPMY1-ACTB-RAB5A = test system: WPMY1-ACTB-RAB5A
Method in brief: as §1

WPMY1-CANX-COX4 = test system: WPMY1-CANX-COX4
Method in brief: as §1

WPMY1-GM130-SQSTM1 = test system: WPMY1-GM130-SQSTM1
Method in brief: as §1

WPMY1-TP53BP1-CLTA = test system: WPMY1-TP53BP1-CLTA
Method in brief: as §1

WPMY1-TUBA1B-RELA = test system: WPMY1-TUBA1B-RELA
Method in brief: as §1

Measured: phenotypically active

CCc1cccc2c3c([nH]c12)C(CC)(CC(=O)O)OCC3 (stereo not given) [etodolac]
inactive: A549-ACTB-RAB5A 0 | A549-CANX-COX4 0 | A549-GM130-SQSTM1 0 | A549-TP53BP1-CLTA 0 | A549-TUBA1B-RELA 0 | HepG2-ACTB-RAB5A 0 | HepG2-CANX-COX4 0 | HepG2-GM130-SQSTM1 0 | HepG2-TP53BP1-CLTA 0 | HepG2-TUBA1B-RELA 0 | WPMY1-ACTB-RAB5A 0 | WPMY1-CANX-COX4 0 | WPMY1-GM130-SQSTM1 0 | WPMY1-TP53BP1-CLTA 0 | WPMY1-TUBA1B-RELA 0

CCCCCOC(=O)Nc1nc(=O)n([C@@H]2O[C@H](C)[C@@H](O)[C@H]2O)cc1F [capecitabine]
inactive: A549-ACTB-RAB5A 0 | A549-CANX-COX4 0 | A549-GM130-SQSTM1 0 | A549-TP53BP1-CLTA 0 | A549-TUBA1B-RELA 0 | HepG2-ACTB-RAB5A 0 | HepG2-CANX-COX4 0 | HepG2-GM130-SQSTM1 0 | HepG2-TP53BP1-CLTA 0 | HepG2-TUBA1B-RELA 0 | WPMY1-ACTB-RAB5A 0 | WPMY1-CANX-COX4 0 | WPMY1-GM130-SQSTM1 0 | WPMY1-TP53BP1-CLTA 0 | WPMY1-TUBA1B-RELA 0

CC[C@H](C)C(=O)O[C@H]1C[C@H](O)C=C2C=C[C@H](C)[C@H](CC[C@@H](O)C[C@@H](O)CC(=O)O)[C@H]21 [pravastatin]
inactive: A549-ACTB-RAB5A 0 | A549-CANX-COX4 0 | A549-GM130-SQSTM1 0 | A549-TP53BP1-CLTA 0 | A549-TUBA1B-RELA 0 | HepG2-ACTB-RAB5A 0 | HepG2-CANX-COX4 0 | HepG2-GM130-SQSTM1 0 | HepG2-TP53BP1-CLTA 0 | HepG2-TUBA1B-RELA 0 | WPMY1-ACTB-RAB5A 0 | WPMY1-CANX-COX4 0 | WPMY1-GM130-SQSTM1 0 | WPMY1-TP53BP1-CLTA 0 | WPMY1-TUBA1B-RELA 0

CC1(C)CCC(c2ccc(Cl)cc2)=C(CN2CCN(c3ccc(C(=O)NS(=O)(=O)c4ccc(N[C@H](CCN5CCOCC5)CSc5ccccc5)c(S(=O)(=O)C(F)(F)F)c4)cc3)CC2)C1 [navitoclax]
inactive: A549-ACTB-RAB5A 0 | A549-CANX-COX4 0 | A549-GM130-SQSTM1 0 | A549-TP53BP1-CLTA 0 | A549-TUBA1B-RELA 0 | HepG2-ACTB-RAB5A 0 | HepG2-CANX-COX4 0 | HepG2-GM130-SQSTM1 0 | HepG2-TP53BP1-CLTA 0 | HepG2-TUBA1B-RELA 0 | WPMY1-ACTB-RAB5A 0 | WPMY1-CANX-COX4 0 | WPMY1-GM130-SQSTM1 0 | WPMY1-TP53BP1-CLTA 0 | WPMY1-TUBA1B-RELA 0

CC(=O)OCC[N+](C)(C)C [acetylcholine]
inactive: A549-ACTB-RAB5A 0 | A549-CANX-COX4 0 | A549-GM130-SQSTM1 0 | A549-TP53BP1-CLTA 0 | A549-TUBA1B-RELA 0 | HepG2-ACTB-RAB5A 0 | HepG2-CANX-COX4 0 | HepG2-GM130-SQSTM1 0 | HepG2-TP53BP1-CLTA 0 | HepG2-TUBA1B-RELA 0 | WPMY1-ACTB-RAB5A 0 | WPMY1-CANX-COX4 0 | WPMY1-GM130-SQSTM1 0 | WPMY1-TP53BP1-CLTA 0 | WPMY1-TUBA1B-RELA 0

O=C(O)c1cccc(C(=O)O)n1 [2,6-Pyridinedicarboxylic Acid]
inactive: A549-ACTB-RAB5A 0 | A549-CANX-COX4 0 | A549-GM130-SQSTM1 0 | A549-TP53BP1-CLTA 0 | A549-TUBA1B-RELA 0 | HepG2-ACTB-RAB5A 0 | HepG2-CANX-COX4 0 | HepG2-GM130-SQSTM1 0 | HepG2-TP53BP1-CLTA 0 | HepG2-TUBA1B-RELA 0 | WPMY1-ACTB-RAB5A 0 | WPMY1-CANX-COX4 0 | WPMY1-GM130-SQSTM1 0 | WPMY1-TP53BP1-CLTA 0 | WPMY1-TUBA1B-RELA 0

CC(C)(C#N)c1cc(Cn2cncn2)cc(C(C)(C)C#N)c1 [Anastrozole]
inactive: A549-ACTB-RAB5A 0 | A549-CANX-COX4 0 | A549-GM130-SQSTM1 0 | A549-TP53BP1-CLTA 0 | A549-TUBA1B-RELA 0 | HepG2-ACTB-RAB5A 0 | HepG2-CANX-COX4 0 | HepG2-GM130-SQSTM1 0 | HepG2-TP53BP1-CLTA 0 | HepG2-TUBA1B-RELA 0 | WPMY1-ACTB-RAB5A 0 | WPMY1-CANX-COX4 0 | WPMY1-GM130-SQSTM1 0 | WPMY1-TP53BP1-CLTA 0 | WPMY1-TUBA1B-RELA 0

CC(C)(C)NCC(O)c1ccc(O)c(CO)c1 (stereo not given) [albuterol]
inactive: A549-ACTB-RAB5A 0 | A549-CANX-COX4 0 | A549-GM130-SQSTM1 0 | A549-TP53BP1-CLTA 0 | A549-TUBA1B-RELA 0 | HepG2-ACTB-RAB5A 0 | HepG2-CANX-COX4 0 | HepG2-GM130-SQSTM1 0 | HepG2-TP53BP1-CLTA 0 | HepG2-TUBA1B-RELA 0 | WPMY1-ACTB-RAB5A 0 | WPMY1-CANX-COX4 0 | WPMY1-GM130-SQSTM1 0 | WPMY1-TP53BP1-CLTA 0 | WPMY1-TUBA1B-RELA 0

CCN(c1ccccc1)c1cc(NC)[n+](C)c(C)n1
inactive: A549-ACTB-RAB5A 0 | A549-CANX-COX4 0 | A549-GM130-SQSTM1 0 | A549-TP53BP1-CLTA 0 | A549-TUBA1B-RELA 0 | HepG2-ACTB-RAB5A 0 | HepG2-CANX-COX4 0 | HepG2-GM130-SQSTM1 0 | HepG2-TP53BP1-CLTA 0 | HepG2-TUBA1B-RELA 0 | WPMY1-ACTB-RAB5A 0 | WPMY1-CANX-COX4 0 | WPMY1-GM130-SQSTM1 0 | WPMY1-TP53BP1-CLTA 0 | WPMY1-TUBA1B-RELA 0

Cc1cc(C(=O)NNCc2ccccc2)no1 [isocarboxazid]
inactive: A549-ACTB-RAB5A 0 | A549-CANX-COX4 0 | A549-GM130-SQSTM1 0 | A549-TP53BP1-CLTA 0 | A549-TUBA1B-RELA 0 | HepG2-ACTB-RAB5A 0 | HepG2-CANX-COX4 0 | HepG2-GM130-SQSTM1 0 | HepG2-TP53BP1-CLTA 0 | HepG2-TUBA1B-RELA 0 | WPMY1-ACTB-RAB5A 0 | WPMY1-CANX-COX4 0 | WPMY1-GM130-SQSTM1 0 | WPMY1-TP53BP1-CLTA 0 | WPMY1-TUBA1B-RELA 0

O=C(O)CCCc1ccccc1 [Sodium 4-Phenylbutyrate]
inactive: A549-ACTB-RAB5A 0 | A549-CANX-COX4 0 | A549-GM130-SQSTM1 0 | A549-TP53BP1-CLTA 0 | A549-TUBA1B-RELA 0 | HepG2-ACTB-RAB5A 0 | HepG2-CANX-COX4 0 | HepG2-GM130-SQSTM1 0 | HepG2-TP53BP1-CLTA 0 | HepG2-TUBA1B-RELA 0 | WPMY1-ACTB-RAB5A 0 | WPMY1-CANX-COX4 0 | WPMY1-GM130-SQSTM1 0 | WPMY1-TP53BP1-CLTA 0 | WPMY1-TUBA1B-RELA 0
